Source: PubChem BioAssay AID743279 (National Center for Advancing Translational Sciences (NCATS), 2014)
Among all 360,000 compounds or so, about 17,000 (4.7%) were called active. Inconclusive results (about 5%) are left out. What follows is part of a selection rich in actives, with near analogues and random picks from the rest. Values without a mark were called inactive. Cut-off read from the data, not from the text of the source: active = activity change below about -50%; inconclusive = mostly about -30% to -49%; inactive = weaker than that.
% is set by controls: 0 for no effect and ±100 for the full control effect.

Test: qHTS for Inhibitors of Inflammasome Signaling: IL-1-beta AlphaLISA Primary Screen
Conditions: THP-1 LPS/ATP IL-1B secretion, 16 h; at 57.5 µM, hits give low values
From the text: Inflammasomes are a set of intracellular multi-protein complexes that enable autocatalytic activation of inflammatory caspases and drive the innate immune response to counter harmful agents. […] A qHTS assay, based on AlphaLISA technology, was developed to screen the Molecular Libraries Small Molecule Repository (MLSMR) to look for novel inflammasome inhibitors. The assay detects IL-1B using AlphaLISA anti-IL-1B acceptor and donor beads. A decreased emission signal, indicating reduced IL-1B secretion, is the desired outcome for this assay. NIH Chemical Genomics Center [NCGC] NIH Molecular Libraries Probe Centers Network [MLPCN] MLPCN Grant: MH095513 Assay Provider: Shyam Biswal Ph.D., Johns Hopkins University Immunity. 2012 Jul 27;37(1):85-95. PMID: 22819042 [2] Curr Pharm Des. 2012;18(16):2320-8. PMID: 22390695
Three microliters containing 3000 THP-1 cells were dispensed into the wells of solid, white, tissue culture treated Greiner 1,536-well plates. Library compounds and positive control, Glyburide, were pin-transferred (23 nL) by a Kalypsys pin-tool equipped with a 1,536-pin array, resulting in final compound concentration ranges of 2.5 nM to 57.5 uM. After 1 hr of cell culture incubation (37 °C, 5% CO2), 1 microL of 1 microg/mL lipopolysaccharide (250 ng/mL, final) and 5 mM ATP (1.25 mM, final) were added to stimulate the cells. After 16 hr of cell culture incubation with the compounds, 1.5 uL of anti-IL-1B acceptor beads (6 ug/mL, final) and biotinylated antibody (0.6 nM, final) were added to the plate, followed by a 1 hr incubation at ambient temperature. To detect the secreted IL-1B, 1.5 uL of AlphaLISA SA-Donor beads (24 ug/mL, final) were added, followed by 30 min of incubation in the dark at ambient temperature. The AlphaLISA signal was read by a PerkinElmer EnVision plate reader with an ultrasensitive luminescence detector and 1536 Plate HTS AlphaScreen aperture (excitation of 680nm and emission of 615nm).
For `Cc1ccc(C(=O)/C=C/c2c(C)nn(-c3ccccc3)c2Cl)cc1`, the activity change was -95% (active).
`COCCNc1ncnc2c1ncn2[C@H]1CN(CCN2CCOCC2)C[C@@H](CO)O1` showed an activity change of 1.62%.
`O=C(CSc1nc(C2CC2)nc2ccccc12)Nc1cccc(O)c1` showed an activity change of 2.55%.
With `O=C(Nc1ccccc1-c1nc2ccccc2[nH]c1=O)c1cccs1` the activity change was 7.39%.
Compound `CC1CN(C(=O)c2cccc(NS(=O)(=O)c3ccc(Br)cc3)c2)CC(C)O1` (centres undefined) has an activity change of 53%.
With `COc1cc(/C=C(\C#N)c2nc3ccccc3[nH]2)ccc1O` the activity change was -65.7% (active).
With `O=C1C=C(NS(=O)(=O)c2ccccc2)C(=O)c2ccccc21` the activity change was -0.814%.
With `CCC(=O)Nc1ccc(C(=O)CSc2nnc(CNc3ccc(Cl)cc3)o2)cc1OC` the activity change was -55.7% (active).
With `Clc1ccc2nc(CSc3ccccc3)cn2c1` the activity change was -87.1% (active).
`Cc1ccc(C(O)c2ncc(-c3ccccc3F)[nH]2)cc1F` (centres undefined) showed an activity change of 0.413%.
`CN1CCN(c2ccc([N+](=O)[O-])c(Sc3nc4ccccc4[nH]3)c2)CC1` showed an activity change of -26.9%.
`COc1ccc(C(C)=O)cc1COc1ccc(Cl)c(C)c1` gave an activity change of -8.14%.
`CC(=O)Nc1ccccc1C(=O)C(=O)Nc1ccc(F)cc1` gave an activity change of 6.97%.
For `CCOc1cc(/C=C(/C#N)c2ccc(Cl)cc2)cc(Cl)c1OCC(=O)O`, the activity change was 31.7%.
`O=C1NC[C@H](CCCCN2C[C@H](Cc3ccc(O)cc3)N(CC3CCCCC3)C(=O)C2=O)N(CCc2ccccc2)C1=O` gave an activity change of 4.81%.
In the case of `CC(=O)CSc1nc(CCc2ccccc2)c(C#N)c(=O)[nH]1`, the activity change is reported as 3.36%.
`CC(=O)Nc1cccc(-c2cc(NC(C)=O)c3ncc(-c4ccccc4)n3c2)c1` gave an activity change of 12.6%.
Compound `O=c1c2ccccc2ncn1CCc1ccncc1` has an activity change of -6.13%.
`CCOCCC(=O)Nc1ccc2c(c1)c(=O)n(C)n2-c1ccc2ccccc2c1` showed an activity change of 87.4%.
For `COc1ccc(NC(=O)CN(C)C(=O)CNC(=O)C2CCCCC2)cc1`, the activity change was “inactive”.
For `Cc1ccccc1C(CC(=O)c1cccs1)C(C#N)C#N` (centres undefined), the activity change was -107% (active).
With `COc1ccc(C(C#N)=C2C=CC(=NO)c3ccccc32)cc1` the activity change was -24.6%.
In the case of `CC1CCN(CCCNC(=O)CN2C(=O)CSc3ccc(S(=O)(=O)N4CCCCC4)cc32)CC1`, the activity change is reported as -0.367%.
In the case of `Brc1ccc(OCCn2ccnc2)cc1`, the activity change is reported as -15%.
Work on `CC1(Oc2ccc(Cl)cc2)CCN(Cc2csc3ccccc23)C1` (centres undefined) yielded an activity change of 17.7%.
Work on `CS(=O)(=O)N1CCc2nc(-c3ccccc3)sc2C1` yielded an activity change of 54.3%.
With `Cc1ccc(-c2csc(NC3OC(=O)c4ccccc43)n2)cc1` (centres undefined) the activity change was -99% (active).
Work on `CC(=O)c1c(C)[nH]c(C(=O)COC(=O)c2cccs2)c1C` yielded an activity change of 17.9%.
In the case of `O=[N+]([O-])c1ccccc1/C=C/CN1CCCC(CO)C1` (centres undefined), the activity change is reported as -11.3%.
With `O=C(/C=C/c1c(F)cccc1Cl)Nc1nn[nH]n1` the activity change was 19.3%.
`Cc1ccc(CN2CC(C(=O)N3CCN(S(=O)(=O)c4ccccc4)CC3)CC2=O)cc1` (centres undefined) gave an activity change of -19.1%.
`N#Cc1c(N)n(CCOC(=O)c2ccc(Cl)cc2)c2nc3ccccc3nc12` gave an activity change of -16.3%.
In the case of `c1ccc(Nc2nc(N3CCOCC3)c3ccccc3n2)cc1`, the activity change is reported as -109% (active).
Work on `Cc1ccc(-c2nnc(-n3nnc4ccccc43)c3ccccc23)cc1` yielded an activity change of 55.9%.
In the case of `CCOC(=O)c1ccc(NC(=O)c2nc[nH]c2C(=O)NCc2ccccc2)cc1`, the activity change is reported as 7.09%.
For `COC(=O)C[C@@H]1C=C[C@@H](NC(=O)c2ccc3c(c2)OCO3)[C@@H](CO)O1`, the activity change was 7.5%.
`O=C(NNC(=O)c1ccc2ccccc2c1)c1ccc(Cl)cc1` gave an activity change of -7.64%.
For `CCOc1cc(-c2cc(-c3ccc(NC(C)=O)cc3)nc(N)c2C#N)ccc1O`, the activity change was -53.1% (active).
With `COc1ccc(-c2ccc(C(=O)NC(C)C)c3occc23)c(C)c1` the activity change was -6.78%.
In the case of `Cc1ccc(S(=O)(=O)N2C[C@]3(O)C[C@@H]4C(=O)N(c5ccccc5)C(=O)[C@@H]4C[C@]3(OC(=O)NC3CC3)C2)cc1`, the activity change is reported as -19.7%.
With `COCCCN(C(=S)Nc1c(C)cc(C)cc1C)C(C)c1ccncc1` (centres undefined) the activity change was 0%.
Work on `Cn1c(CCN2CCN(c3ccccn3)CC2)nc2cc(NS(=O)(=O)c3ccc(F)cc3)ccc21` yielded an activity change of -12.9%.
In the case of `CC1CCCC(C)N1C(=O)COC(=O)c1ccccc1C(=O)c1ccccc1` (centres undefined), the activity change is reported as -9.64%.
Work on `O=C(OCc1nnc(-c2ccccc2)o1)c1cc(=O)[nH]c2ccccc12` yielded an activity change of -11.8%.
Compound `Cc1cccc(NC(=S)Nc2ccc3cn[nH]c3c2)c1` has an activity change of -16.5%.
With `COc1cc(OC)nc(S(C)(=O)=O)n1` the activity change was -95.5% (active).
`CCOC(=O)c1cnn2c(SC)ncnc12` gave an activity change of -22.6%.
`CCOC(=O)c1cc2c(n(-c3ccc(C)cc3)c1=O)CCCC2=O` showed an activity change of -18.1%.
`Cc1ccc(NS(=O)(=O)c2ccc(C(=O)NCCCN3CCOCC3)cc2)cc1` gave an activity change of 6.14%.
Work on `CCn1cc(C(=O)NC2CCCCCC2)c(=O)c2cc(S(=O)(=O)N3CCCCC3)ccc21` yielded an activity change of -14.9%.
Work on `CC(C)(C)c1ccc(/C=C/C(=O)Nc2ncccn2)cc1` yielded an activity change of 0%.
`Clc1cccc(-c2nc3nc4ccccc4nc3n2Cc2ccco2)c1` gave an activity change of -17.2%.
Compound `O=S(=O)(Nc1cc(Cl)ccc1N1CCOCC1)c1ccccc1Cl` has an activity change of -27.8%.
In the case of `COc1ccc(/C=C2/SC(=O)N(CCCCCC(=O)Nc3ccccc3C(=O)O)C2=S)cc1`, the activity change is reported as 34.4%.
For `CCOc1ccc(C(=O)Nc2cccc(SC)c2)cc1`, the activity change was -79.8% (active).
For `COc1ccc(-c2ccc(CN3C(CC(C)C)C(=O)N(Cc4cn(CC5CCCCC5)nn4)CCS3(=O)=O)cc2)cn1` (centres undefined), the activity change was -12.3%.
`O=C(Nc1ccc(F)cc1)C(CCc1ccccc1)N1CCN(CC(=O)N2CCCC2)CC1` (centres undefined) gave an activity change of -1.84%.
Work on `CSc1ncnc2c1ncn2CCCNCc1ccco1` yielded an activity change of 15.8%.
Compound `Cc1cc(=O)n2[nH]c(-c3cccc(Cl)c3)cc2n1` has an activity change of 9.73%.
For `Cn1c(=O)c2c(nc(SCCNS(=O)(=O)c3ccccc3)n2C)n(C)c1=O`, the activity change was 29.8%.
Compound `Cc1nc(C(F)(F)F)ccc1C(=O)N1CCC1(C)C(=O)NS(=O)(=O)c1ccc(F)cc1F` (centres undefined) has an activity change of 20.5%.
For `FC(F)Oc1ccccc1NC(=S)Nc1cccc(Cl)c1Cl`, the activity change was 23.7%.
`Cc1ccc(N2C(=O)CC(N3CCSCC3)C2=O)c(C)c1` (centres undefined) gave an activity change of 9.43%.
In the case of `O=C(C1=C[C@H](c2coc3ccccc3c2=O)C[C@H](OCc2ccc(CO)cc2)O1)N1CCN(Cc2ccccc2)CC1`, the activity change is reported as -63.5% (active).
For `CCCCOc1ccc(CSC(=N)N)cc1[N+](=O)[O-]`, the activity change was -102% (active).
In the case of `Cc1cnc(NC(=O)c2ccccn2)s1`, the activity change is reported as -99.9% (active).
`CCC1(CC)Cc2ccccc2-c2nc(CCl)[nH]c(=O)c21` showed an activity change of 38.6%.
For `COc1cccc(CC(=O)Nc2nc(-c3ccc(OC)c(OC)c3)cs2)c1`, the activity change was -50.3% (active).
`CN(C(=O)CN1CCN(c2cc(-c3ccc(OCc4ccccc4)cc3)ncn2)CC1)c1ccccc1` gave an activity change of 8.46%.
`CCOC(=O)N1CCN(CCC(=O)Nc2ccccc2)CC1` showed an activity change of -4.73%.
With `Cc1ccc2nc(SCC(=O)N3CC(C)OC(C)C3)nc(=O)n2c1` (centres undefined) the activity change was 13.3%.
For `CCCCN1C(=O)C(CC(=O)NC(c2ccccc2)c2ccccc2)CC(C(=O)N2CCOCC2)=C1C` (centres undefined), the activity change was 14.9%.
Work on `CN(C)c1ccc(C(CC(=O)O)C(=O)O)cc1` (centres undefined) yielded an activity change of 15%.
In the case of `O=C(COC(=O)c1cccc(Cl)c1Cl)NC1CCCCCC1`, the activity change is reported as 4.38%.
Compound `CNC(=S)NNC(=O)c1oc2nc(-c3ccccc3)cc(-c3ccco3)c2c1N` has an activity change of -18%.
With `CNc1nc(Nc2ccc(C)c(Cl)c2)nc(N)c1[N+](=O)[O-]` the activity change was -21.8%.
With `O=C(CSC1=NCCS1)Nc1nc(-c2ccccc2)cs1` the activity change was -4.52%.
Compound `O=C(Nc1nnc(C2CC2)s1)c1ccccn1` has an activity change of 12.6%.
Work on `CCOC(=O)CSc1nnc(CNc2ccc(F)cc2)o1` yielded an activity change of 3.99%.
In the case of `O=C1CCC(C(=O)N2CCC(O)(c3ccccc3)CC2)CN1CCc1ccccc1` (centres undefined), the activity change is reported as -11.9%.
`CCO/N=C(/C)c1c(O)cc(-c2ccccc2)n(-c2ccccc2)c1=O` gave an activity change of 17.3%.
With `Cc1ccc2c(c1)C1CN(C)CCC1N2C(=S)Nc1ccc(OC(F)F)cc1` (centres undefined) the activity change was -62.4% (active).
In the case of `COc1ccccc1CN1CCN(C(c2ccccc2)c2ccccc2)CC1`, the activity change is reported as -16.2%.
Work on `CCCCNC1(C#N)CCN(Cc2ccccc2)CC1` yielded an activity change of 9.53%.
With `CCC(C(=O)NCc1cccnc1)n1nc(C)c2sc3ccccc3c2c1=O` (centres undefined) the activity change was -16.1%.
`CCN(C(=O)CSc1nnc2ccccn12)C1CCS(=O)(=O)C1` (centres undefined) showed an activity change of -2.9%.
With `COc1ccc(S(=O)(=O)N2CCN(CC(=O)N3CCNC3=O)CC2)cc1OC` the activity change was -22%.
Compound `CCCN1CCn2c3c(c4cc(Br)ccc42)CCCC31` (centres undefined) has an activity change of 42.1%.
`Cn1c(SCC(=O)c2ccccc2)ncc(C(=O)Nc2ccc(F)cc2)c1=O` gave an activity change of -2.98%.
